Laboratory results from PubChem BioAssay AID493240 (Broad Institute, 2011).
Out of some 1,300 compounds screened, about 270 (21%) were called active. The rule behind the calls is not given here. Only a sample is shown. Potency and affinity values are given separately.

Assay: SK-MEL-5 parental cell viability loss, dose response, orthogonal assay for MITF inhibitor project, CellTiter-Glo, cherry-picked, set 3 (AID 493240)
Conditions: SK-MEL-5 viability, ATP luminescence (CellTiter-Glo), 24 h; series mostly up to 35 µM; activity change, negative = viability loss: at the top concentration

Structure (SMILES)	activity change, negative = viability loss
CCOC(=O)C1CCCN(C(=O)C2CCN(S(=O)(=O)CC)CC2)C1 (configuration not stated)	4.63% (inactive)
Nc1ccc(-c2nc3ccc(C(=O)O)cc3s2)cc1	-9.29% (inactive)
Cn1c(COc2ccccc2)nc2ccccc21	-6.39% (inactive)
COCc1nc(-c2ccc(-c3ccccc3)nc2OC)no1	-1.92% (inactive)
Brc1cccc(/C=N/Nc2nn[nH]n2)c1	4.62% (inactive)
CC(C)=CCc1c(O)ccc2c1OC(c1ccc(O)c(O)c1)CC2=O (configuration not stated)	-7.03% (inactive)
O=C(Nc1cc2c(cc1Cl)OCCO2)c1ccco1	6.8% (inactive)
COc1ccc(-n2c(C)cc(C(=O)CCl)c2C)cc1	-44.3% (inactive)
CCOc1ccc(-n2c(C)cc(C(=O)CCl)c2C)cc1	-41.3% (inactive)
CCN(CC)CC(=O)Nc1scc2c1c(=O)oc1ccccc12	9.99% (inactive)
CCN(Cc1ccc(OC)c(F)c1)C(=O)CCl	-6.7% (inactive)
COc1ccccc1N(C(=O)CCl)c1cn(C(C)=O)c2ccccc12	-32.2% (inactive)
O=C(c1ccc(F)cc1)C(CN1CCOCC1)c1ccccc1 (configuration not stated)	-14.1% (inactive)
Cn1nnnc1Sc1ncnc2scc(-c3ccc(F)cc3)c12	-16.3% (inactive)
Cn1nnnc1Sc1ncnc2scc(-c3ccsc3)c12	-1.66% (inactive)
O=C(NC1=NCCS1)c1ccc(Cl)c(Cl)c1	-7.94% (inactive)
O=C(Nc1ccc2nc(-c3ccccc3)[nH]c2c1)c1ccco1	-12% (inactive)
O=C(/C=C\Nc1ccc2c(c1)OCO2)c1ccccn1	-44.2% (inactive)
COc1ccc(C(=O)/C=C/Nc2ccccn2)cc1	-36.9% (inactive)
CCN(CC)Cc1c(O)ccc2c1O/C(=C\C=C\c1ccccc1)C2=O	-2.2% (inactive)
Cc1cc(/C=C(\C#N)C(=O)O)c(C)n1CC(C)C	12.1% (inactive)
CN(C)c1ccc(/C=N\NC(=O)c2cccc3cc[nH]c23)cc1	7.77% (inactive)
Cc1ccc(-c2nc(C#N)c(NCc3ccco3)o2)cc1	-10% (inactive)
Cc1cc(NC(=O)c2ccc([N+](=O)[O-])o2)ccc1NC(=O)c1ccco1	-34.3% (inactive)
COc1ccccc1/C=C/C=N/NC(=O)c1cccs1	2.03% (inactive)
O=C(Nc1ccc2oc(-c3cccnc3)nc2c1)c1ccc([N+](=O)[O-])o1	-13.7% (inactive)

Structure (SMILES)	activity change, negative = viability loss
Cc1ccccc1OCC(=O)Nc1cccc(C(=O)O)c1	-8.49% (inactive)
CC(C)c1ccc(/C=C2\SC(=S)N(CCC(=O)N3CCCCC3CCO)C2=O)cc1 (configuration not stated)	-2.33% (inactive)
CN(C)S(=O)(=O)c1cccc(NC(=O)CSc2nc3c(cc2C#N)C(=O)CC(C)(C)C3)c1	-14.6% (inactive)
O=C(CCC(=O)c1ccc[nH]1)c1ccc(Cl)cc1	-5.44% (inactive)
CCOC(=O)N1CCN(C(=O)c2ccc(Cn3c(=S)[nH]c4ccc(Br)cc4c3=O)cc2)CC1	-37% (inactive)
C=CCNc1nc(-c2ccccn2)nnc1-c1ccccc1	-21.7% (inactive)
Cc1cc(C)c2nc3nc(C)cc(C)c3c(N)c2c1	-25.4% (inactive)
N#C/C(=C\C=C\c1ccccc1[N+](=O)[O-])C(=O)NCc1ccccc1	-18.2% (inactive)
Cc1cc(Cl)ccc1OCCCC(=O)N1CCOCC1	-12% (inactive)
Cc1cccc(N(O)C(=O)Nc2cccc(Cl)c2)c1	-4.38% (inactive)
Nc1c(-c2ccccc2)cnc2c(-c3ccccc3)cnn12	-13.3% (inactive)
CC(=O)c1ccc(Sc2nnnn2-c2ccccc2)c([N+](=O)[O-])c1	-8.68% (inactive)
Cc1ccc(-c2noc(-c3ccno3)n2)cc1	-0.841% (inactive)
Cc1cc(-n2c(C)cc(C(=O)CCl)c2C)no1	-18.2% (inactive)
Cc1ccc(OCCCCN2CCCCC2)c(Br)c1	-4.91% (inactive)
Clc1ccccc1CSc1nnc(-c2ccncc2)o1	-11.6% (inactive)
c1ccc(C[n+]2cccc3c4ccccc4ccc32)cc1	-37.1% (inactive)
CC1(C)Cc2c(sc(NC(=O)c3ccc4ncsc4c3)c2C(N)=O)C(C)(C)N1	-34.2% (inactive)
CS(=O)(=O)c1ccc2nc(NC(=O)c3ccccc3)sc2c1	-12.4% (inactive)
CCCN(CCC)C1=CC(=[N+]2CCCC2)CC(C)(C)C1	-30.5% (inactive)
Cc1nc(Sc2nnnn2C)c2c3c(sc2n1)CCC3	-24.1% (inactive)
COC(=O)c1ccc(-n2c(C)cc(C(=O)CCl)c2C)cc1	-49.6% (inactive)
Cc1ccc2c(c1)COc1c3ccc(C(=O)O)cc3nn1-2	-36.1% (inactive)
Nc1c(-c2ccc(Cl)cc2)nnn1-c1ccccc1	-10.9% (inactive)
Nc1ccc(-c2cc3ccccc3c(=O)o2)cc1	-23.3% (inactive)
Cc1ccc(NC(=O)c2cc(N3C(=O)C=CC3=O)ccc2N2CCOCC2)cc1	-28.6% (inactive)

Structure (SMILES)	activity change, negative = viability loss
COc1cc(OC)cc(-c2oc(=O)c3cc(OC)c(OC)cc3c2C(F)(F)F)c1	5.28% (inactive)
O=C1c2ccccc2CN1c1ccccc1	-2.83% (inactive)
Cn1c(/C=C/c2cccc([N+](=O)[O-])c2)c([N+](=O)[O-])c(=O)n(C)c1=O	-4.42% (inactive)
O=C(O)c1cccc(NC(=O)c2cccc(NC(=O)C3CCCO3)c2)c1 (configuration not stated)	-11.9% (inactive)
N#Cc1nc(/C=C/c2ccccc2)oc1NCCCN1CCOCC1	-14.3% (inactive)
Oc1cc(NCCN2CCOCC2)cc2cccnc12	-56.1% (inactive)
CC(C)(C)c1cc(NCCCn2ccnc2)n2ncc(-c3ccccc3)c2n1	-5.35% (inactive)
O=c1c(Cl)c(Cl)cnn1Cc1ccc(F)cc1	2.13% (inactive)
Cc1c(NC(=O)C(C)OC(=O)c2ccc([N+](=O)[O-])s2)c(=O)n(-c2ccccc2)n1C (configuration not stated)	6.54% (inactive)
Cc1cc(Sc2ncnc(N)c2[N+](=O)[O-])ncn1	-23.4% (inactive)
Cc1ccc(OCC(=O)Nc2ccccc2F)cc1	4.09% (inactive)
Fc1cccc(Cl)c1CSc1nnc(-c2ccncc2)o1	12.6% (inactive)
CN(CCC#N)C(=O)COC(=O)c1ccccc1C(=O)c1ccc(Cl)c([N+](=O)[O-])c1	-14.9% (inactive)
CCOC(=O)N1C(=O)[C@](CC)(c2ccccc2)N1C(=O)OCC	-16.8% (inactive)
CC(C)C(=O)Nc1cccc(NC(=O)c2cc3ccccc3o2)c1	-5.61% (inactive)
Cc1ccc(NC(=O)c2cc3ccccc3oc2=O)cc1S(=O)(=O)N(C)C	-2.98% (inactive)
Cc1ccc(S(=O)(=O)Nc2cccc3cccnc23)cc1	12.9% (inactive)
COc1ccc(N/N=C/c2c(C(=O)O)ccc3ccccc23)cc1	-18.1% (inactive)
CC1C/C(=C\c2cccnc2)C(=O)/C(=C/c2cccnc2)C1 (configuration not stated)	-9.76% (inactive)
C=C1C(=O)C=C[C@]2(C)C[C@@H]3OC(=O)[C@](C)(O)[C@H]3C[C@@H]12	-25.9% (inactive)
Cc1ccc2nc(NC(=O)c3ccc(Br)o3)sc2c1	-6.22% (inactive)
CC(C)C(NC(=O)OCc1ccccc1)C(=O)OCC(=O)N1CCCCC1 (configuration not stated)	11.4% (inactive)
CCOC(=O)c1ccc(NC(=O)Cc2cccs2)cc1	-5.41% (inactive)
CCc1ccc(Nc2nc(C)cc(C)n2)cc1	-4.01% (inactive)
CCOC(=O)c1ccc(NC(=O)c2nc(S(=O)(=O)Cc3ccccc3)ncc2Cl)cc1	-33.5% (inactive)
